In PubChem BioAssay (NCI):
Compounds without any hit were thinned out: in the full panel of roughly 83,000, 20% have a hit.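 The endpoint reported here, percent growth, reads 100 for growth as untreated, 0 for no net growth and -100 for all cells dead.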 Active and inactive are the calls of the source. How the source made its calls: active means growth percent below 10; inactive means the rest.

The compounds below were run on HL-60(TB) leukemia (assay: NCI-60 one-dose screen, 48 h (100 = growth as untreated, 0 = no growth, -100 = all killed)). Conditions: 10 µM unless noted.
In the case of `O=C(N/N=C/c1ccc(O)c(O)c1)c1sc2ccccc2c1Cl`, the growth was 4.17% (active).
For `COc1cc(C2=Nc3c(N)nc(N)nc3NC(c3cccc(Nc4ccnc5cc(C(F)(F)F)ccc45)c3)C2)cc(OC)c1OC` (stereo not given), the growth was 63.2% (inactive).
For `CCC(c1ccccc1)C(CC)c1ccc(O)c(O)c1` (stereo not given), the growth was 68% (inactive).
With `CC(=O)c1sc2sc(C(C)=O)c(C)c2c1C` the growth was 90.1% (inactive).
For `COc1cc2c(cc1I)-c1c(cc(OC)c(OC)c1OC)CC[C@@H]2NC(C)=O`, the growth was 6.93% (active).
In the case of `COc1cc2c(c(OC)c1OC)C(=O)CC(c1cccc(C(=O)Nc3cccc(Br)c3)c1)O2` (stereo not given), the growth was 91.8% (inactive).
With `COc1cc2cc3cc4cc(OC)c(OC)cc4c(C)[n+]3cc2cc1OC` (tested in a mixture with another compound) the growth was 33% (inactive).
With `COC1/C=C\OC2(C)Oc3c(C)c(O)c4c(O)c(c(CN(C)CCO)c(O)c4c3C2=O)NC(=O)/C(C)=C\C=C/C(C)C(O)C(C)C(O)C(C)C(OC(C)=O)C1C` (stereo not given) the growth was 114% (inactive).
In the case of `COc1ccc(C(=O)C2=CC(=O)C(=O)C2)cc1OC`, the growth was 110% (inactive).
In the case of `COc1ccc(/C=C/C(c2cc(OC)c(OC)c(OC)c2)n2ccnc2)cc1O` (stereo not given), the growth was -36.6% (active).
For `NS(=O)(=O)c1ccc(-n2ncc3c(N/N=C/c4ccccc4)ncnc32)cc1`, the growth was 83.1% (inactive).
With `CC1(C)N=C(N)N=C(N)N1c1ccc(Cl)c(Cl)c1` the growth was 35.7% (inactive).
In the case of `COc1ccc(CNc2c3ccccc3nc3ccccc23)cc1`, the growth was 43% (inactive).
For `COc1cc(-c2cc(/C=C/C(C)=O)[nH]n2)cc(OC)c1OC`, the growth was 66.7% (inactive).
`COc1cccc(-c2nc3sccn3c2-c2ccnc(NCCNS(=O)(=O)c3ccc(F)cc3)c2)c1` was tested, and the growth was -6.21% (active).
`CN(C)c1ccc(/C=C2\C=C(c3nc4ccccc4s3)OC2=O)cc1` was tested, and the growth was 94.8% (inactive).
For `CC(=O)CC(c1ccccc1)c1c(C)[nH]c2ccccc12` (stereo not given), the growth was 107% (inactive).
`COc1ccc(/C(C)=N/NC(=O)CSc2nc3ccccc3c(=O)n2CCc2ccc(S(N)(=O)=O)cc2)cc1` was tested, and the growth was 76.7% (inactive).
In the case of `O=C1OC(c2ccc(-c3ccccc3)cc2)=C/C1=C/c1c(Cl)cccc1Cl`, the growth was 77.8% (inactive).
`COc1cnccc1-c1nc2ccc3[nH]ncc3c2c2c1CCCC2` was tested, and the growth was 35.1% (inactive).
`O=C(O)CCCCNC(=O)c1ccccc1` was tested, and the growth was 101% (inactive).
`O=C1C=CC(O)=CC1=P(c1ccccc1)(c1ccccc1)c1ccccc1` was tested, and the growth was 97.8% (inactive).
With `CC1(C)CC[C@]23CC[C@]4(C)[C@H](CC[C@@H]5[C@@]6(C)CCNCC(C)(C)[C@@H]6CC[C@]54C)[C@H]2[C@H]1OC3` the growth was 23.6% (inactive).
With `CCOC(=O)c1ccc2c(c1)c1c(C)c3cccnc3c(C)c1n2C` the growth was 77.4% (inactive).
`O/N=C/c1cccs1` was tested, and the growth was 95.3% (inactive).
With `C=CCOC(=O)C1=C(C)NC2=C(C(=O)CC(C)(C)C2)C1c1ccc(OC)cc1` (stereo not given) the growth was 80.6% (inactive).
With `Cc1cc(C)c(NC(=O)c2sc3nc4c(cc3c2N)CCCCCC4)c(C)c1` the growth was -20.2% (active).
`COc1ccc2[nH]cc(-c3nc(-c4cn(C)c5ccncc45)cs3)c2c1` was tested, and the growth was 82.3% (inactive).
`O=c1[nH]c2ccccc2cc1-c1nc2ccncc2[nH]1` was tested, and the growth was 25.9% (inactive).
In the case of `Cc1ccc(S(=O)(=O)NCCCNc2cc(-c3cn(C(C)(C)C)nc3-c3cccc(O)c3)ccn2)cc1`, the growth was 66.6% (inactive).
In the case of `O=C(NOCCO)c1cc(CN2OCCCC2=O)c(F)c(F)c1Nc1ccc(I)cc1F`, the growth was 18.2% (inactive).
In the case of `c1ccc(N2c3nc4ccccc4cc3Sc3cc4ccccc4nc32)nc1`, the growth was 97.2% (inactive).
With `CCOC(=O)c1sc(-c2ccc(OS(=O)(=O)c3cccs3)c(C=O)c2)nc1C` the growth was -34.1% (active).
In the case of `Cc1ccccc1N1CCN(C(=S)c2ccccc2)CC1`, the growth was 108% (inactive).
In the case of `O=S(=O)(NCCNc1nccc(-c2c(-c3cccc(O)c3)nc3sccn23)n1)c1ccc(F)cc1`, the growth was 86.5% (inactive).
With `Cl` the growth was 107% (inactive).
For `COc1cc(NC(=O)c2cccc(-c3cc(=O)c4c(O)c(OC)c(OC)cc4o3)c2)cc(OC)c1OC`, the growth was 78% (inactive).
With `COc1ccc(C(=O)c2cc(OC)c(OC)c(OC)c2)cc1OC(=O)C(Cl)(Cl)Cl` the growth was -45.3% (active).
In the case of `COc1ccc(NC(=O)c2ccc(Cl)cc2Cl)cc1`, the growth was 103% (inactive).
`COc1ccc2c(c1)/C(=C/c1cc(OC)c(OC)c(OC)c1)C(=O)N2C` was tested, and the growth was 3.32% (active).
